Results published in PubChem BioAssay (NCATS).
Values joined by “and” are separate entries in the source; they are usually repeats but may differ in a detail not shown here. Identical values can stand only once. More than one record can exist for a structure, and the calls need not agree. Active and inactive are the calls of the source. Unless noted, calls come from the whole dose curve.

Key:
[1] = target: Estrogen receptor (Homo sapiens) (UniProt P03372); assay: qHTS assay for small molecule antagonists of estrogen receptor alpha signaling (AID 588513; active = well fitted curve in the direction sought with a large enough effect in the signal ratio, with a control signal flat, not every such curve was filed as active; inconclusive = small, poorly fitted or top-dose-only effect, or effect the other way, or a change in a side signal; inactive = no such curve, though single readings can be large or run the other way; the % refers to the signal ratio; note: potency is the fitted concentration of half-maximal effect)
Estrogen receptor (Homo sapiens), sequence (P03372 whole entry, looked up): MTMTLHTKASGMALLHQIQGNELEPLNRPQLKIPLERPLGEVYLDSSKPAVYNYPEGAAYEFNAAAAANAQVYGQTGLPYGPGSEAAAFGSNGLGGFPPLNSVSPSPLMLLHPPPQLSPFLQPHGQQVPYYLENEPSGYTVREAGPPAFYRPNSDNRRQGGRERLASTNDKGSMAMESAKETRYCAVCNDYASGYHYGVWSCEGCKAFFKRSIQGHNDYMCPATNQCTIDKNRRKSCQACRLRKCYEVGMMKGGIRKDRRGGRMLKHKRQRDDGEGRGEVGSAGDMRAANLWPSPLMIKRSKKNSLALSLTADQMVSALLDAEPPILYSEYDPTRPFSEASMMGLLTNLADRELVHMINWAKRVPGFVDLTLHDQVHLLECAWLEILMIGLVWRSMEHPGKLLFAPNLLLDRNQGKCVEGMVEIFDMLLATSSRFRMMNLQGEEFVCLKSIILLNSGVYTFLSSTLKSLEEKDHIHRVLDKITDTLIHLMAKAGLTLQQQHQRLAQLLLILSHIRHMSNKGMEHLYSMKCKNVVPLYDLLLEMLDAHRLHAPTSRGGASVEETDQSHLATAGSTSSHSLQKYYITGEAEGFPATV
In short: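 ER-alpha-UAS-bla GripTite HEK 293 cells in medium with 2% charcoal/dextran-treated FBS were preincubated 4 h at 37 C, dosed with compound (1:2 titration), stimulated with 0.5nM 17-beta-estradiol for 18 h, then read by CCF4 beta-lactamase fluorescence.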

[2] = target: Estrogen receptor (Homo sapiens) (UniProt P03372); assay: qHTS assay for small molecule agonists of estrogen receptor alpha signaling (AID 588514); note: nearly all actives have a fitted effect of over 70% in size; note: potency is the fitted concentration of half-maximal effect;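 for activation: 0% = vehicle only and 100% = reference agonist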
In short: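 ER-alpha-UAS-bla GripTite HEK293 cells, 5000/well in 2% charcoal/dextran-stripped FBS medium, treated with compound titrations 18 h at 37 C. CCF4 beta-lactamase read by fluorescence after 2 h RT; normalised to 20 nM 17-beta-estradiol (100%) and DMSO (0%), Hill fit for EC50 and efficacy.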

[3] = target: Peroxisome proliferator-activated receptor delta (Homo sapiens) (UniProt Q03181); assay: qHTS assay for small molecule agonists of peroxisome proliferator-activated receptor delta signaling (AID 588534);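 note: 0% = DMSO basal wells and 100% = positive control agonist at 10 µM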
Peroxisome proliferator-activated receptor delta (Homo sapiens), sequence (Q03181 whole entry, looked up): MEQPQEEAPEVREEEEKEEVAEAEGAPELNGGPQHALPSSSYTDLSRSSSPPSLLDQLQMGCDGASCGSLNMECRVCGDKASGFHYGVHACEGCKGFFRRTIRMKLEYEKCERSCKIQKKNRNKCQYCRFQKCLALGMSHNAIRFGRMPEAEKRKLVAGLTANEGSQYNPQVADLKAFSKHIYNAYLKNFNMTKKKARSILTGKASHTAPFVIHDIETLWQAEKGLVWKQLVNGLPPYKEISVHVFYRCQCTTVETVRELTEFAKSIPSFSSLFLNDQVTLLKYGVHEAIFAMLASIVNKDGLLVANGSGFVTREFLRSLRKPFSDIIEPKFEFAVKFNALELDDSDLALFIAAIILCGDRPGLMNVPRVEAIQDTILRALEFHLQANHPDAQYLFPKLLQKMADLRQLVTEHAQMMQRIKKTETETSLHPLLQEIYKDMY
In short: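 Cells carrying a PPAR-delta beta-lactamase reporter were treated with compounds for 18 h at 37 °C in agonist mode. CCF4 fluorescence was read after 2 h; EC50 and efficacy from Hill fits.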

[4] = target: Peroxisome proliferator-activated receptor gamma (Homo sapiens) (UniProt P37231); assay: qHTS assay for small molecule agonists of peroxisome proliferator-activated receptor gamma signaling (AID 588536; active = well fitted curve in the direction sought with a large enough effect in the signal ratio, with a control signal flat, not every such curve was filed as active; inconclusive = small, poorly fitted or top-dose-only effect, or effect the other way, or a change in a side signal; inactive = no such curve, though single readings can be large or run the other way; the % refers to the signal ratio;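 note: 0% = DMSO basal wells and 100% = rosiglitazone at 2 µM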)
Peroxisome proliferator-activated receptor gamma (Homo sapiens), sequence (P37231 whole entry, looked up): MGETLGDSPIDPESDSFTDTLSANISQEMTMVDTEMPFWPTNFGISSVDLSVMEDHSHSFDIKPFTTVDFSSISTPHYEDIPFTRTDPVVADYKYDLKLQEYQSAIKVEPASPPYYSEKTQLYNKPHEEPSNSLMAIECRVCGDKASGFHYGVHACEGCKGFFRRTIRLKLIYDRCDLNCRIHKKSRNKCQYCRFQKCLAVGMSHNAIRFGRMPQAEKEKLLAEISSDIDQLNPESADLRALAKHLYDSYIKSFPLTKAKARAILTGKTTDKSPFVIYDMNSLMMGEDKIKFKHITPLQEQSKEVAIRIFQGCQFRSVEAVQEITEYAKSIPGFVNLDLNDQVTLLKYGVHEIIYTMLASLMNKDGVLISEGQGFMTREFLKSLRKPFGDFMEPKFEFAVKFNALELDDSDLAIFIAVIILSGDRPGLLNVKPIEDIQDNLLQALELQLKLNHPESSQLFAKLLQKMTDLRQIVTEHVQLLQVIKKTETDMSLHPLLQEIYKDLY
In short: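 Ratiometric blue/green fluorescence (405 nm excitation; 460 and 530 nm emission) from CCF4-loaded HEK293 reporter cells serves as signal. Exposure to test compounds lasts 16 h at 37 C in medium containing 1% charcoal/dextran-treated serum.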

[5] = target: Vitamin D3 receptor (Homo sapiens) (UniProt P11473); assay: qHTS assay for small molecule antagonists of vitamin D receptor signaling (AID 588541); note: potency is the fitted concentration of half-maximal effect
Vitamin D3 receptor (Homo sapiens), sequence (P11473 whole entry, looked up): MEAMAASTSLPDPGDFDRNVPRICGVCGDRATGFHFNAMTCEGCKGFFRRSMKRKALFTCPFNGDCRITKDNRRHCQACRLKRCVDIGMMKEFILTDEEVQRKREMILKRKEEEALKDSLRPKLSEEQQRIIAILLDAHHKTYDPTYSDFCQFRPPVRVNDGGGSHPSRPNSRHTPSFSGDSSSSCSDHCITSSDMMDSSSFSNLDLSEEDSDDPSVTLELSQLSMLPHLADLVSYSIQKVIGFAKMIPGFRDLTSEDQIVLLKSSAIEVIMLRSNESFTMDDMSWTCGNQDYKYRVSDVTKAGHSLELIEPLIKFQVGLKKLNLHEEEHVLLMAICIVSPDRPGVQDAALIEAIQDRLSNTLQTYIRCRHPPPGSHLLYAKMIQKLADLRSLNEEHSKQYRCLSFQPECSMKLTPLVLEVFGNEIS
In short: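 VDR-UAS-bla HEK293T cells (2000/well, 2% charcoal-stripped FBS) were treated with titrated compounds plus 1-alpha,25-dihydroxyvitamin D3 (50 nM or 3 nM final) for 16 h at 37 C. CCF4 beta-lactamase fluorescence was read; Hill fits gave IC50.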

[6] = target: Vitamin D3 receptor (Homo sapiens) (UniProt P11473); assay: qHTS assay for small molecule agonists of vitamin D receptor signaling (AID 588543);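 note: 0% = DMSO basal and 100% = reference agonist control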
In short: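 GeneBLAzer VDR-UAS-bla HEK293T cells in 2% charcoal-stripped FBS medium were dosed with compound titrations for 16 h at 37 °C; CCF4 β-lactamase readout (405 nm ex, 460/530 nm em). EC50 and efficacy from Hill fits, normalized to 50 nM calcitriol (100%) and DMSO (0%).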

[7] = qHTS assay for small molecule agonists of retinoid X receptor alpha signaling (AID 588544); conditions: HEK293T RXRa-UAS-bla, beta-lactamase reporter, 18 h; 530 nm emission;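 for activation: 0% = DMSO basal wells and 100% = reference agonist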
[8] = target: Retinoic acid receptor RXR-alpha (Homo sapiens) (UniProt P19793); assay: as above
Retinoic acid receptor RXR-alpha (Homo sapiens), sequence (P19793 whole entry, looked up): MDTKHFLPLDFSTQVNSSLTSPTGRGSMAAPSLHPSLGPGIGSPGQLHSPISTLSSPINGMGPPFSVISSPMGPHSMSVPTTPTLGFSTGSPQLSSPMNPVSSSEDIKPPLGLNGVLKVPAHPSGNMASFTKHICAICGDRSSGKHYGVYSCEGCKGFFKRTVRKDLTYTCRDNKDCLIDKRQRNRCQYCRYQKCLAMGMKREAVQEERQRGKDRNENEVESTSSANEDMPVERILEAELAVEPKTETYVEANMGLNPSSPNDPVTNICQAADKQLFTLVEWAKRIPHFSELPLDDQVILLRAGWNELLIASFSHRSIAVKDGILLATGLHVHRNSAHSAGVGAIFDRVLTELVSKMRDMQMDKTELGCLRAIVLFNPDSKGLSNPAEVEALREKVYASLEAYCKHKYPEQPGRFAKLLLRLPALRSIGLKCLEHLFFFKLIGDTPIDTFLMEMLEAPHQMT

[9] = qHTS assay for small molecule antagonists of retinoid X receptor alpha signaling (AID 588546; active = well fitted inhibition curve with a large enough effect in the signal ratio, with a control signal flat, not every such curve was filed as active; inconclusive = small, poorly fitted or top-dose-only effect, or effect the other way, or a change in a side signal; inactive = no such curve, though single readings can be large or run the other way; the % refers to the signal ratio; note: potency is the fitted concentration of half-maximal effect;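 for max response: cells stimulated with 9-cis-retinoic acid as agonist; % is set by controls: 0 for no effect and ±100 for the full control effect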); conditions: HEK293T RXRa-UAS-bla, beta-lactamase ratio, antagonist mode; measured here: W530 green channel, cytotoxicity proxy
In short: (§1)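 Beta-lactamase reporter inhibition, read as CCF4 fluorescence ratio (ex 405, em 460/530 nm) after 2 h at RT. HEK293T UAS-bla cells, 2500/well, were stimulated with 9-cis-RA at 500 or 100 nM final alongside test compound for 18 h at 37 C.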

[10] = target: Retinoic acid receptor RXR-alpha (Homo sapiens) (UniProt P19793); assay: as above; conditions: HEK293T RXRa-UAS-bla, beta-lactamase ratio, antagonist mode
In short: as §1

[11] = qHTS assay for small molecule activators of the p53 signaling pathway (AID 651743; active = well fitted activation curve with a large enough effect in the signal ratio, not every such curve was filed as active; inconclusive = small, poorly fitted or top-dose-only effect, or a change in a side signal; the % refers to the signal ratio; note: potency is the fitted concentration of half-maximal effect; for activation: series mostly up to about 92 µM; % of control where 0% means no effect); conditions: HCT-116 p53RE-bla, beta-lactamase FRET ratio, 16 h; activation: stronger effect = higher value
In short: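 Cell-based beta-lactamase reporter (p53 response elements, HCT-116 background). After a 5-hour preincubation, cells received compound for 16 hours at 37 C; substrate development ran 2 hours at room temperature.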

[12] = qHTS assay for environmental chemicals that activate the Aryl hydrocarbon Receptor (AhR) signaling pathway (AID 651777; active = well fitted curve in the direction sought with a large enough effect; inconclusive = small, poorly fitted or top-dose-only effect, or another doubt; inactive = no such curve, though single readings can be large; an effect the other way counts as inactive or inconclusive; note: % of control where 0% means no effect; nearly all actives have a fitted effect of over 15% in size); conditions: 1A2-DRE human hepatoma cells, luciferase, 24 h; activation: stronger effect = higher value
In short: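 Concentration–response screening used 1,200 1A2-DRE cells per well, 24 hr compound exposure (37 C, 5% CO2), and One-Glo luminescence as the AhR-driven CYP1A2 reporter signal.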

[13] = target: Peroxisome proliferator-activated receptor alpha (Homo sapiens) (UniProt Q07869); assay: qHTS assay for small molecule agonists of the peroxisome proliferator-activated receptor alpha (PPARalpha) signaling pathway (AID 651778; active = well fitted curve in the direction sought with a large enough effect; inconclusive = small, poorly fitted or top-dose-only effect, or another doubt; inactive = no such curve, though single readings can be large; an effect the other way counts as inactive or inconclusive; note: % of control where 0% means no effect); conditions: PathHunter PPARalpha complementation, chemiluminescence, 6 h; max response: stronger effect = higher value
Peroxisome proliferator-activated receptor alpha (Homo sapiens), sequence (Q07869 whole entry, looked up): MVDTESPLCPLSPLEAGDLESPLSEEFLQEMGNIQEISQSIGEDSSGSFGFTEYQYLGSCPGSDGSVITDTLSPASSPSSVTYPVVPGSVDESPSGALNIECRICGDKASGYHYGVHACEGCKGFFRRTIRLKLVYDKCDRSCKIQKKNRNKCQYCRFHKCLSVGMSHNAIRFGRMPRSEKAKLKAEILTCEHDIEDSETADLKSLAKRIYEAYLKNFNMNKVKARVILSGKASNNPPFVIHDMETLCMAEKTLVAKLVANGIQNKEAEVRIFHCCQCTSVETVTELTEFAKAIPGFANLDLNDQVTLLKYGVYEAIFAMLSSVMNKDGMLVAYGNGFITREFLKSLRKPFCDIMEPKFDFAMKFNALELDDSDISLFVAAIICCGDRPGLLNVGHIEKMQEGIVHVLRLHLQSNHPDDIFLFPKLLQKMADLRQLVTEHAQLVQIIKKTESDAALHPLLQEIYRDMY
In short: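 Cells plated at 2,000/well and held overnight at 37 C, 5% CO2, then compound added by pin tool for 6 hr; after PathHunter detection reagent and 60 min at room temperature, chemiluminescence from enzyme complementation was read.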

[14] = qHTS assay for small molecule agonists of the antioxidant response element (ARE) signaling pathway measured by Nrf2-dependant transcriptional activity (AID 720636; active = well fitted curve in the direction sought with a large enough effect in the repeat runs; inconclusive = weak or mixed curves; inactive = no such curve, though single readings can be large; an effect the other way counts as inactive or inconclusive; note: potency is the fitted concentration of half-maximal effect;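 for activation: HepG2 cells with an ARE-driven luciferase reporter; % of control where 0% means no effect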)
In short: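 Attachment 6 hr at 37 C, then compound versus DMSO vehicle for 16 hr in ARE-luc HepG2 cells (1% dialyzed FBS); luminescence recorded 30 min after ONE-Glo addition at room temperature.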

[15] = qHTS assay for small molecule agonists of the antioxidant response element (ARE) signaling pathway measured by Nrf2-dependant transcriptional activity - cell viability counter screen (AID 720653; active = well fitted curve in the direction sought with a large enough effect in the repeat runs; inconclusive = weak or mixed curves; inactive = no such curve, though single readings can be large; an effect the other way counts as inactive or inconclusive; note: potency is the fitted concentration of half-maximal effect; for max response: % is set by controls: 0 for no effect and ±100 for the full control effect); conditions: ARE-bla HepG2 viability, CellTiter-Glo ATP luminescence, 16 h; max response: stronger effect = lower value
In short: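 ARE-bla HepG2 cells (2,000/well) rested 5 hrs at 37C/5% CO2, then exposed to compounds in DMSO for 16 hrs. Viability was read in the same wells as intracellular ATP by luminescence, 30 min at room temperature after reagent addition.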

[16] = qHTS assay for cell viability of HEK293 cells (AID 743288; active = well fitted curve in the direction sought with a large enough effect; inconclusive = small, poorly fitted or top-dose-only effect, or another doubt; inactive = no such curve, though single readings can be large; an effect the other way counts as inactive or inconclusive; note: nearly all actives have a fitted effect of over 50% in size; note: potency is the fitted concentration of half-maximal effect; for max response: % is set by controls: 0 for no effect and ±100 for the full control effect); conditions: ATP luminescence (CellTiter-Glo), 18 h; max response: stronger effect = lower value
In short: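 Parental HEK293 cells were seeded at 2,000 cells/well, rested at least 5 h at 37 C, then exposed to compounds in DMSO for 18 h at 37 C. Viability was read as ATP-dependent luciferase luminescence after 30 min at room temperature.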

[17] = target: Nuclear receptor subfamily 1 group I member 2 (Rattus norvegicus) (UniProt Q9R1A7); assay: qHTS assay for small molecule activators of the rat pregnane X receptor (rPXR) signaling pathway (AID 651751; call rule not given here; note: 0% is about no effect); conditions: rPXR reporter cells, luciferase (One-Glo), 24 h
Nuclear receptor subfamily 1 group I member 2 (Rattus norvegicus), sequence (Q9R1A7 whole entry, looked up): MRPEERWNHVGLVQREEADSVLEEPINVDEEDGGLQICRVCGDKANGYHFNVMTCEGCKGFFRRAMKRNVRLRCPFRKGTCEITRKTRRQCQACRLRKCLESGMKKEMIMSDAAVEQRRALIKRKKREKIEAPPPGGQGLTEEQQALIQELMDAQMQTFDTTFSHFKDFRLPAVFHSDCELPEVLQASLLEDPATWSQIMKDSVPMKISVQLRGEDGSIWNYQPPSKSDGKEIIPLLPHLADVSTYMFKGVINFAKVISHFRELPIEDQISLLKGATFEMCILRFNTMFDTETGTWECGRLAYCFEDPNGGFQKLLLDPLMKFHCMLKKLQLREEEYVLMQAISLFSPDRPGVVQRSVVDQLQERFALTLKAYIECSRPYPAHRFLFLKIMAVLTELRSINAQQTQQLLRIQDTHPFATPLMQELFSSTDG

[18] = target: Thyroid hormone receptor beta (Homo sapiens) (UniProt P10828); assay: qHTS assay for small molecule agonists of thyroid hormone receptor beta signaling (AID 588545)
Thyroid hormone receptor beta (Homo sapiens), sequence (P10828 whole entry, looked up): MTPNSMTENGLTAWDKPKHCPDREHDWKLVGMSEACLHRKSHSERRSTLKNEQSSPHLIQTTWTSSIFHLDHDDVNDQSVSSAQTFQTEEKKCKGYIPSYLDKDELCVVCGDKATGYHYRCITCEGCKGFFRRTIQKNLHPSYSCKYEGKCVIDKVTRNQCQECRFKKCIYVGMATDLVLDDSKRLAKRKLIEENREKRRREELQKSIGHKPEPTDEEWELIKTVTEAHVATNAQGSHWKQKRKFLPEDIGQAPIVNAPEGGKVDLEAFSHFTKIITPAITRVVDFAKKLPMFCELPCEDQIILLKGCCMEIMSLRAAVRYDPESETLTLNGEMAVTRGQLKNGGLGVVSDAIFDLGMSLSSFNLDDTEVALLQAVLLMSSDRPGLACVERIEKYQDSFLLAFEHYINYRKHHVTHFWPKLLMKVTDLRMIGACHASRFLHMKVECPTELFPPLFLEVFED
In short: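 In this cell-based screen, titrated compounds act on HEK 293 cells held in medium with 2% charcoal/dextran FBS, NEAA and pyruvate for 18 hrs at 37 C. Responses are expressed relative to T3 (10 nM) as 100% and basal DMSO as 0%.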

[19] = qHTS assay for small molecule activators of the nuclear factor-kappa B (NF-kB) signaling pathway (AID 651749; active = well fitted activation curve with a large enough effect in the signal ratio; inconclusive = small, poorly fitted or top-dose-only effect, or a change in a side signal; the % refers to the signal ratio; note: series mostly up to about 77 µM; % of control where 0% means no effect); conditions: NF-kB-bla ME-180 cells, beta-lactamase FRET ratio, 16 h; activation: stronger effect = higher value
In short: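 Screening used 2,000 ME-180 reporter cells per well exposed to pinned compound (23 nL) or DMSO; after 16 hr at 37C, beta-lactamase expression under NF-kB control was assessed through FRET.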

[20] = qHTS assay for cell viability of the p53RE-bla HCT-116 cell line (AID 743292; active = well fitted curve in the direction sought with a large enough effect; inconclusive = small, poorly fitted or top-dose-only effect, or another doubt; inactive = no such curve, though single readings can be large; an effect the other way counts as inactive or inconclusive; note: nearly all actives have a fitted effect of over 55% in size; note: potency is the fitted concentration of half-maximal effect)
In short: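 Compound-exposed HCT-116 (p53RE-bla) cells, 4,000 per well, were kept 16 h at 37 C following a 5 h preincubation. Cell number was estimated from total ATP by CellTiter-Glo luminescence read after 30 min at room temperature.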

CC(C)(C#N)N=NC(C)(C)C#N
-2.24%: max response [9]
-3.46%: max response [7]
inactive: Potency [1] | Potency [2] | outcome [3] | Potency [4] | Potency [5] | outcome [6] | Potency [8] | max response [10] -0.927% | activation [11] -7.6% | activation [12] 3.1% | max response [13] -0.208% | Potency [14] | max response [15] -0.383% | max response [16] -5.77% | max response [17] 0.774%

O=Nc1ccc(Nc2ccccc2)cc1
inactive: outcome [3] | outcome [6] | activation [11] 19.9% | activation [12] 6.01%
active: Potency [1] 12.6 µM [inconclusive] | Potency [2] 5.01 µM | Potency [11] 50.1 µM | Potency [14] 21.7 µM

c1cc[n+]2c(c1)-c1cccc[n+]1CC2
2.2%: max response [9]
active: Potency [1] 25.1 µM [inhibitor]
inactive: Potency [2] | outcome [3] | Potency [4] | Potency [5] | outcome [6] | Potency [8] | Potency [18] | max response [10] -20.8% | activation [19] -2.74% | activation [12] -0.462% | max response [13] -2.84% | max response [15] 1.16% | max response [16] -11.6%
-27.8%: max response [7]

CCOP(=O)(NC(C)C)Oc1ccc(S(C)=O)c(C)c1 (stereo not given)
0.27%: max response [7]
inactive: Potency [1] | Potency [2] | outcome [3] | Potency [4] | Potency [5] | outcome [6] | Potency [8] | Potency [18] | max response [10] 0.125% | activation [11] -0.147% | activation [19] 0.567% | activation [12] 3.87% | max response [13] -2.3% | Potency [14] | max response [15] 20.7% | max response [16] -0.132% | max response [17] -1.03%
-12.4%: max response [9]

COCc1cnc(C2=NC(C)(C(C)C)C(=O)N2)c(C(=O)O)c1 (stereo not given)
inactive: Potency [1] | Potency [2] | outcome [3] | Potency [4] | Potency [5] | outcome [6] | max response [10] 6.51% | activation [12] 1.65% | max response [13] 0.0113% | Potency [14] | max response [15] 4.02% | max response [16] -3.54% | Potency [20] | max response [17] -0.0309%
-13.7%: max response [9]

COP(=S)(OC)Oc1ccc([N+](=O)[O-])c(C)c1
inactive: Potency [1] | Potency [2] | outcome [3] | Potency [4] | Potency [5] | outcome [6] | Potency [8] | Potency [18] | max response [10] -30.1% | activation [11] -5.64% | activation [12] 2.78% | max response [13] -4.6% | Potency [14] | max response [15] -3.17% | max response [16] -7.08% | Potency [20] | max response [17] -1.75%
-7.02%: max response [9]
-4.53%: max response [7]

Brc1c(Br)c(Br)c(Br)c(Br)c1Br
-7.75%: max response [7]
-6.9%: max response [9]
inactive: Potency [1] | Potency [2] | outcome [3] | Potency [4] | Potency [8] | Potency [18] | max response [10] 0.275% | activation [11] 2.23% | activation [19] -0.808% | activation [12] 2.18% | max response [13] -0.494% | Potency [14] | max response [15] 3.38% | Potency [20] | max response [17] 0.884%

Clc1ccc([C@]2(Cn3cncn3)C[C@H](Br)CO2)c(Cl)c1
-0.873% and 8.46%: max response [7]
inactive: Potency [1] | Potency [2] | outcome [3] | Potency [4] | Potency [5] | outcome [6] | Potency [8] | Potency [18] | max response [10] -14.1% and -9.34% | activation [11] -0.748% and 2.17% | activation [19] -1.6% and -1.96% | activation [12] -0.98% and 1.78% | max response [13] -0.439% and 5.59% | Potency [14] | max response [15] -1.87% and -2% | max response [16] -7.75% and -8.79% | Potency [20]
-15.4% and -0.171%: max response [9]

CCC[CH2][Sn]([CH2]CCC)[CH2]CCC
active: Potency [1] 15.8 µM [inhibitor] | Potency [15] 15.8 µM | Potency [16] 28.2 µM | Potency [20] 28.2 µM
inactive: Potency [2] | activation [12] -0.508% | max response [13] 1.41% | max response [17] -14%

COc1nc(C)nc(NC(=O)NS(=O)(=O)c2ccccc2Cl)n1
inactive: Potency [1] | Potency [2] | Potency [4] | Potency [5] | outcome [6] | Potency [8] | max response [10] -1.72% | activation [11] -1.02% | activation [12] 1.34% | max response [13] -1.56% | Potency [14] | max response [15] -0.816% | max response [16] -13% | Potency [20] | max response [17] -1.17%
-9.33%: max response [9]
-7.69%: max response [7]

C=CC(=O)OCC(CO)(COC(=O)C=C)COC(=O)C=C
-17.9%: max response [9]
active: Potency [1] 7.94 µM [inconclusive] | Potency [5] 7.08 µM | Potency [10] 5.62 µM | Potency [14] 16.8 µM and 12.2 µM
inactive: Potency [2] | outcome [6] | max response [15] -24.9%

O=P(O)(O)CCCl
inactive: Potency [1] | Potency [2] | outcome [3] | Potency [4] | Potency [5] | outcome [6] | Potency [18] | max response [10] 5.61% | activation [11] -3.48% and 2.67% | activation [19] 1.25% and -0.207% | activation [12] -0.0383% and -0.0843% | max response [13] 0.775% and -1.46% | Potency [14] | max response [15] -26.8% and 3.51% | max response [16] -9.79% and -10.1% | max response [17] -9.16% and -4.17%
-6.38%: max response [9]
